Where “and” joins values, the source holds several entries; their conditions need not be identical. Equal entries are not always repeated. Inconclusive results are not listed. Some structures have more than one record in an assay (separate samples or runs), and their calls can disagree. Calls of active or inactive are those of the source. Calls come from the whole dose curve; as a rule, active = well fitted curve in the direction sought with a large enough effect in the repeat runs; inconclusive = weak or mixed curves; inactive = no such curve, though single readings can be large; an effect the other way counts as inactive or inconclusive.

The values below come from PubChem BioAssay (Tox21).

Assay [1] in a line: A CellTox Green Cytotoxicity Assay to monitor cytotoxicity in HepG2 cells - 0 hour (AID 1224882). Note: nearly all actives have a fitted effect of over 35% in size. The method, boiled down: (§1)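 Read-out is fluorescence of a cyanine dye excluded from live cells that stains DNA of dead HepG2 cells, with signal proportional to cytotoxicity. Plates were read at 0, 8, 16, 24, 32 and 40 h after compound addition.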
The nature of assay [2]: A CellTox Green Cytotoxicity Assay to monitor cytotoxicity in HepG2 cells - 32 hour (AID 1224883). Note: nearly all actives have a fitted effect of over 50% in size. Note: potency is the fitted concentration of half-maximal effect. The method, boiled down: as §1
A short description of assay [3]: A CellTox Green Cytotoxicity Assay to monitor cytotoxicity in HEK293 cells - 8 hour (AID 1224884). Note: nearly all actives have a fitted effect of over 35% in size. Note: potency is the fitted concentration of half-maximal effect. The gist of the method: (§2)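 Nonlytic real-time cytotoxicity: HEK293 + CellTox Green reagent plated, 5 h preincubation, pintool compound addition (23 nL in DMSO), 37 C for 40 h, fluorescence measured at successive time points.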
Assay [4] can be described thus: qHTS RealTime-Glo MT Cell Viability Assay in HepG2 cells - 16 hour (AID 1224885). Note: nearly all actives have a fitted effect of over 50% in size. Note: potency is the fitted concentration of half-maximal effect. The gist of the method:
(§3)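 Cell number in HepG2 cultures estimated from NanoLuc luminescence generated by metabolic reduction of a prosubstrate by living cells. The homogeneous, nonlytic format allowed repeated reads at 0, 8, 16, 24, 32 and 40 h of compound exposure.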
(In general: In qHTS, concentration-response curves come from the screen itself.)

A short description of assay [5]: qHTS RealTime-Glo MT Cell Viability Assay in HEK293 cells - 24 hour (AID 1224886). Note: nearly all actives have a fitted effect of over 50% in size. Note: potency is the fitted concentration of half-maximal effect. The gist of the method: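 Homogeneous bioluminescent viability format in HEK293 cells (600 cells/well). Following 5 h at 37 C/5% CO2, 23 nL compound was pintooled; the signal was measured repeatedly during 40 h incubation.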
The nature of assay [6]: qHTS RealTime-Glo MT Cell Viability Assay in HEK293 cells - 8 hour (AID 1224887). Note: top concentration of the series differs between compounds; nearly all actives have a fitted effect of over 50% in size. The method, boiled down: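 Cells were seeded together with NanoLuc luciferase and a prosubstrate that viable cells reduce to a luciferase substrate. After a 5 h incubation at 37 C/5% CO2, compounds were added and luminescence was measured repeatedly during 40 h of treatment.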
A short description of assay [7]: qHTS RealTime-Glo MT Cell Viability Assay in HepG2 cells - 0 hour (AID 1224889). Note: nearly all actives have a fitted effect of over 50% in size. The method, boiled down: as §3
The nature of assay [8]: qHTS assay to identify small molecule antagonists of the estrogen receptor alpha (ER-alpha) signaling pathway using the BG1 cell line in the presence of 0.1 nM 17-beta-estradiol - cell viability counter screen (AID 1259241). Note: nearly all actives have a fitted effect of over 40% in size. The gist of the method: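 VM7Luc4E2, 4,000 cells/well, phenol red-free medium + 10% charcoal-stripped FBS; 24 hr plating; cpd + 0.1 nM E2 final, 22 hr 37C/5% CO2; CellTiter-Fluor 30 min, fluorescence.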

The nature of assay [9]: A CellTox Green Cytotoxicity Assay to monitor cytotoxicity in HEK293 cells - 16 hour (AID 1224888). Note: nearly all actives have a fitted effect of over 35% in size. Note: potency is the fitted concentration of half-maximal effect. The method, boiled down:
as §2

Assay [10] in a line: A CellTox Green Cytotoxicity Assay to monitor cytotoxicity in HepG2 cells - 8 hour (AID 1224890). Note: nearly all actives have a fitted effect of over 45% in size. Note: potency is the fitted concentration of half-maximal effect. The gist of the method:
as §1

Turning to `CCn1cc[n+](C)c1`, the Potency result in [1], in assay [2], in [3], in [4], in [6] and in assay [7] was “inactive” in each case. Besides, the Potency result in assay [8] is “inactive”. Further, the Potency result in assay [5] is “inactive and 1.75 µM (active)”.

Take `CO/N=C(/C(=O)OC)c1ccccc1COc1ccccc1C`: the Potency entry in [1], in [2], in assay [3], in [4], in assay [5] and in assay [9] was “inactive” each time. The Potency result in [7], in assay [10] and in assay [8] was “inactive” throughout.

As for `COC(=O)C(Br)CBr` (stereo not given), the Potency entry in [1], in assay [2], in assay [3], in assay [4], in [5] and in [6] was “inactive” each time. Further, the Potency result in [7], in assay [10] and in [8] was “inactive” each time.

On to `c1ccc(C2CC2)c(OCC2=NCCN2)c1`, for which the Potency entry in assay [1], in [2], in assay [3], in [4], in [5] and in [9] was “inactive” in each case. In addition, the Potency result in assay [7], in assay [10] and in assay [8] was “inactive” each time.

Consider `CCCCC(CC)COP(=O)(Oc1ccccc1)Oc1ccccc1` (stereo not given), for which the Potency result in assay [1], in assay [2], in assay [3], in [4], in [6] and in [7] was “inactive” each time. Also, the Potency result in [10] and in assay [8] was “inactive” in each case.

Regarding `IC(I)=C(I)I`, the Potency result in [1] is “inactive”. Besides, the Potency in [2] is 13.8 µM (active); in assay [3], 54.9 µM (active); in assay [4] it was 0.776 µM (active); in assay [5] it was 6.92 µM (active); in assay [9], 54.9 µM (active); in assay [10], 38.9 µM (active).

For `CC(=O)C(C)(C)C`, the Potency entry in assay [1], in [2], in assay [3], in assay [4], in [5] and in assay [7] was “inactive” each time. Also, the Potency entry in [10] and in assay [8] was “inactive” in each case.

Take `[CH3][Sn]([CH3])([Cl])[Cl]`: the Potency entry in [1], in assay [2], in assay [3], in assay [4], in assay [6] and in assay [9] was “inactive” in each case. The Potency result in assay [7], in assay [10] and in [8] was “inactive” each time.

With `O=C1CN=C(c2ccccc2)c2cc(Cl)ccc2N1CC1CC1`, the Potency entry in [1], in assay [2], in assay [3], in assay [4], in assay [10] and in [8] was “inactive” throughout.

For the compound `Cl/C=C\C[N+]12CN3CN(CN(C3)C1)C2`, the Potency entry in assay [1], in [2], in assay [3], in assay [4], in assay [6] and in assay [9] was “inactive” in each case. Besides, the Potency entry in assay [7] and in assay [8] was “inactive” throughout.

`CN1C[C@H](CNC(=O)OCc2ccccc2)C[C@@H]2c3cccc4c3c(cn4C)C[C@H]21`: the Potency result in assay [1], in assay [3], in assay [9], in [7], in [10] and in assay [8] was “inactive” throughout. The figures for the Potency in assay [2] and in [5] were 26.8 µM (active) and 21.3 µM (active), respectively.

Take `CC1(C)CCC(Cc2ccc(Cl)cc2)C1(O)Cn1cncn1` (stereo not given): the Potency entry in [1], in [3], in assay [9], in [7] and in [8] was “inactive” in each case. Also, the Potency was 54.9 µM (active) in assay [2] and 24.5 µM (active) in assay [5].

Consider `CCC(Cl)CCl` (stereo not given), for which the Potency entry in [1], in assay [2], in assay [3], in assay [4], in [5] and in [7] was “inactive” in each case. Also, the Potency result in assay [10] and in assay [8] was “inactive” each time.

Consider `CCOC(=O)CBr`, for which the Potency entry in [1], in [2], in assay [3], in assay [4], in assay [7] and in assay [10] was “inactive” in each case. The Potency entry in assay [8] is “inactive”.

For `N#Cc1cc(I)c(O)c(I)c1`, the Potency result in [1], in assay [2], in assay [3], in [4], in [6] and in assay [7] was “inactive” throughout. In [10], the Potency entry is “inactive”.

For the compound `CCCCOC(=O)c1ccccc1C(=O)OCc1ccccc1`, the Potency entry in assay [1], in [2], in assay [3], in [4], in assay [7] and in [10] was “inactive” throughout. Further, the Potency result in assay [8] was “inactive”.

On to `CC(=O)[C@H]1CC[C@H]2[C@@H]3CC[C@H]4C[C@](C)(O)CC[C@]4(C)[C@H]3CC[C@]12C`, for which the Potency entry in [1], in assay [2], in assay [3], in assay [4], in [5] and in assay [7] was “inactive” throughout. In assay [8], the Potency entry was “inactive”.

For `OC(c1ccc(Cl)cc1)(c1ccc(Cl)cc1)c1cccnc1`, the Potency entry in assay [1], in assay [2], in [3], in assay [9], in assay [7] and in assay [10] was “inactive” each time. The Potency entry in assay [8] was “inactive”. The Potency in assay [5] was 38.9 µM (active).
